Consider one sequence from article PMC7862700, “An all-to-all approach to the identification of sequence-specific readers for epigenetic DNA modifications on cytosine”.

Common to all, as to assay: DAPPL (digital affinity profiling via proximity ligation, sequencing); 10 mM Tris-HCl pH 7.5, 50 mM NaCl, 1 mM DTT, 4% glycerol, room temperature, 30 min; GST-TFs on glutathione beads, 16-mer random dsDNA library, 0.1% formaldehyde crosslink after washing; high values mean tight binding
Conditions in all cases: protein: recombinant; tags: N-terminal GST; dsDNA, one strand shown

One assay concerns the target T1, FLI1 (Homo sapiens, UniProt Q01543 1-452).
T1 sequence: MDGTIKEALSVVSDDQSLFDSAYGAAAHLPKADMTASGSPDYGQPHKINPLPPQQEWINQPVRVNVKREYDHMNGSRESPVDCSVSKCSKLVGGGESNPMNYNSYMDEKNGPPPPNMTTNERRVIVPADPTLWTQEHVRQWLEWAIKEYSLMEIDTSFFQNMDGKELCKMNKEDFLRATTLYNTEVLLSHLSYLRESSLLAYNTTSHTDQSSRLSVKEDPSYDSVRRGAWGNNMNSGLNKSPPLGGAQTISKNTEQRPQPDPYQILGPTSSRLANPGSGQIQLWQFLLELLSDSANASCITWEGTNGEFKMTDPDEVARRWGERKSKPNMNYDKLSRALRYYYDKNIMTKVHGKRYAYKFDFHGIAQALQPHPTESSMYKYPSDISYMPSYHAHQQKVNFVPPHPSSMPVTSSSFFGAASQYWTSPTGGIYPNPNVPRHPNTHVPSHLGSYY
The procedure, abridged:
(§1)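 Pools of DNA-barcoded human transcription factors, expressed in yeast as GST fusions on glutathione beads and combined with a tag-only sample, were incubated with 200 nmole of a 16-mer random double-stranded DNA library. Incubation took 30 min at room temperature in Tris/NaCl/DTT/glycerol buffer and was followed by washing, 0.1% formaldehyde crosslinking, proximity ligation (BsaI/T4 ligase, 1 h, 37 °C), PCR amplification and sequencing on an Illumina NextSeq500. Binding signal is the ratio of a hexamer's read frequency for a factor to its frequency for the tag-only sample.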

Another assay addresses T2, ELK1 (Homo sapiens, UniProt P19419 1-428).
T2 sequence: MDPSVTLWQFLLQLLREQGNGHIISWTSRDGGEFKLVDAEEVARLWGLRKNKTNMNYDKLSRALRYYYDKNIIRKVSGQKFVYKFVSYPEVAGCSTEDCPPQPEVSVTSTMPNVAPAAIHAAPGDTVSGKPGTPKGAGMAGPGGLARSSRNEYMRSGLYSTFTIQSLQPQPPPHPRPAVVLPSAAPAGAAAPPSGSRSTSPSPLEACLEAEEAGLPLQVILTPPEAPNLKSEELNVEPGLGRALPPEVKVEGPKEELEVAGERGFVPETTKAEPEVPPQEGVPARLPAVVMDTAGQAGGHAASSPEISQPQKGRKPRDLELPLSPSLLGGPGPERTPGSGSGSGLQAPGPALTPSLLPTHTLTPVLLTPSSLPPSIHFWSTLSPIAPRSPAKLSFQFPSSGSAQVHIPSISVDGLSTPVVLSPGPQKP
A digest of the protocol: as §1

The target of a further assay is T3, GABPA (Homo sapiens, UniProt Q06546 1-454).
T3 sequence: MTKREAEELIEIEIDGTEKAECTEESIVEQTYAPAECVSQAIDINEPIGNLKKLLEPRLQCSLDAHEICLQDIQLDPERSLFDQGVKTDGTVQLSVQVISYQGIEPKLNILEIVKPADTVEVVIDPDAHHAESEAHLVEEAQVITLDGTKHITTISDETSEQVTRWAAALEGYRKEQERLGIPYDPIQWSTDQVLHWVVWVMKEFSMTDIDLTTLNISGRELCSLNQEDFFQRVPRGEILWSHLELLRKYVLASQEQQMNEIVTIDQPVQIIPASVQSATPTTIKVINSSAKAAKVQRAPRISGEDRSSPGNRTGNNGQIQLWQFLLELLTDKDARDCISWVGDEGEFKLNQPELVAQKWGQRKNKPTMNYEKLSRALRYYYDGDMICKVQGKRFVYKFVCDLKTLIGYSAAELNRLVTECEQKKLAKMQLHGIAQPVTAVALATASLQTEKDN
A digest of the protocol:
as §1

The target in another assay is T4, ERG (Homo sapiens, UniProt P11308 1-479).
T4 sequence: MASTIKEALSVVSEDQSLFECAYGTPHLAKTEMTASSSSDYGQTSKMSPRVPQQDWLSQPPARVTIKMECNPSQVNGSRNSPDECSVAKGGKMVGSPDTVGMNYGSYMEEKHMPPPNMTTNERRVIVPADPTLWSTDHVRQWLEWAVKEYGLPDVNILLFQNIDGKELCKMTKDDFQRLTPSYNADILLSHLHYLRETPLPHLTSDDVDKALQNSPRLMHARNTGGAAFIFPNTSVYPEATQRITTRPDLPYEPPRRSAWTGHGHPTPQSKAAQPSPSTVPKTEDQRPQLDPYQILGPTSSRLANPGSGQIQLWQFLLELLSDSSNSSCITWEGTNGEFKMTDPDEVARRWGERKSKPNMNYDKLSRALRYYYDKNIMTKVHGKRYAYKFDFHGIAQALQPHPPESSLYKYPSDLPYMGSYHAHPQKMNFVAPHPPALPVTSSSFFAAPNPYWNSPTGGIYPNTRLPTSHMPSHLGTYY
The procedure, abridged: as §1

The target in another assay is ELF1 (Homo sapiens, UniProt P32519 1-619). The procedure, abridged: as §1
For a further assay, the target named is T5, EHF (Homo sapiens, UniProt Q9NZC4 1-300).
T5 sequence: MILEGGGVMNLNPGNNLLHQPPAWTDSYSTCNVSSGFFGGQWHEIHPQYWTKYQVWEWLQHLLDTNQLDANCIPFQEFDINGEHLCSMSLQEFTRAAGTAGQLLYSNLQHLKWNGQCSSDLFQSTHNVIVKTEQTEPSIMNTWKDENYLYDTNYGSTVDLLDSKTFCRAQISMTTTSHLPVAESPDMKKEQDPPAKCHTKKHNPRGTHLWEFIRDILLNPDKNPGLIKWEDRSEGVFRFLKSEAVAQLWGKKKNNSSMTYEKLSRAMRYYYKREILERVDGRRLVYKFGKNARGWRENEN
The procedure, abridged: as §1

The target of a further assay is SPI1 (Homo sapiens, UniProt P17947 1-270). A digest of the protocol: as §1
In a further assay the target is SPIB (Homo sapiens, UniProt Q01892 1-262). A digest of the protocol: as §1
Another assay addresses T6, FEV (Homo sapiens, UniProt Q99581 1-238).
T6 sequence: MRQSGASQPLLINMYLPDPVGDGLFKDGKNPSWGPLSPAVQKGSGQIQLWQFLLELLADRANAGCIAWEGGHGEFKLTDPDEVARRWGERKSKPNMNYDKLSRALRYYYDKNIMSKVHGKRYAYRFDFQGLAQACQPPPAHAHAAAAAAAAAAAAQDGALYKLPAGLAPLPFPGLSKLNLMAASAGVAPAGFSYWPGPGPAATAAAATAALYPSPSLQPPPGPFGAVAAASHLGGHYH
A digest of the protocol: as §1

The next assay has as its target ETV5 (Homo sapiens, UniProt P41161 1-510). The procedure, abridged:
as §1

The next assay addresses T7, SPIC (Homo sapiens, UniProt Q8N5J4 1-248).
T7 sequence: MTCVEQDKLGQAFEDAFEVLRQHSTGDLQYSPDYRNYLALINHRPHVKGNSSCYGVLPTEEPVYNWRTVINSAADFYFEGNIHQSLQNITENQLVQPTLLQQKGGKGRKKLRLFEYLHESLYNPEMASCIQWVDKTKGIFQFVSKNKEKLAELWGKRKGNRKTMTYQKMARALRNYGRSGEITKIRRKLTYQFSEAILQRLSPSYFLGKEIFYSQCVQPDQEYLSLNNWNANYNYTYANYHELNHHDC
A digest of the protocol:
as §1

A further assay deals with ELF4 (Homo sapiens, UniProt Q99607 1-663). A digest of the protocol:
as §1

The target in a further assay is ETV1 (Homo sapiens, UniProt P50549 1-477). A digest of the protocol:
as §1

The target of another assay is T8, ERF (Homo sapiens, UniProt P50548 1-548).
T8 sequence: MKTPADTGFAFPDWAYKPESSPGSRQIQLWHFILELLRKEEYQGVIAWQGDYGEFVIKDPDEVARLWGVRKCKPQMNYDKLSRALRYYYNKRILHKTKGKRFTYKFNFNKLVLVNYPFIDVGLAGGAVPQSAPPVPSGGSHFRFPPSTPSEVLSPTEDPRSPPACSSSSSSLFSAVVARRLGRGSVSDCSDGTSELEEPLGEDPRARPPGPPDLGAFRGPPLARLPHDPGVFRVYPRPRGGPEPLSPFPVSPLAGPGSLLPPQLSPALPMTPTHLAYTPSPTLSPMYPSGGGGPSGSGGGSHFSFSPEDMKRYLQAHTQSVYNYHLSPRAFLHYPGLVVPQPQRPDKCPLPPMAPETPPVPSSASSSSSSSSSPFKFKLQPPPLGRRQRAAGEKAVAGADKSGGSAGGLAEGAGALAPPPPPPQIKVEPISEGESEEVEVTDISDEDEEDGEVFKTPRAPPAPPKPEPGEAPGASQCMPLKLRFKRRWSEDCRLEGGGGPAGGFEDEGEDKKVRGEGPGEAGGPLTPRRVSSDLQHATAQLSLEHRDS
The procedure, abridged:
as §1

The next assay deals with T9, ETV3L (Homo sapiens, UniProt Q6ZN32 1-361).
T9 sequence: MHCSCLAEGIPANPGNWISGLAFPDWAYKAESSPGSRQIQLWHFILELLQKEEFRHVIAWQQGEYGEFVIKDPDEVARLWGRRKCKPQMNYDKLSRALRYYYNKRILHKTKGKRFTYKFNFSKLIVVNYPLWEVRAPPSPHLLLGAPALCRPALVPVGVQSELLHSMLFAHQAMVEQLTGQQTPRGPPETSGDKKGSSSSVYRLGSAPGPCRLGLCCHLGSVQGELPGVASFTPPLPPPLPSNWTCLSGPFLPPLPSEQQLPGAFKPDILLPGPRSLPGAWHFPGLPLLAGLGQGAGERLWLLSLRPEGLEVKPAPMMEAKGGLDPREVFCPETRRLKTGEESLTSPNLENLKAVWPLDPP
A digest of the protocol:
as §1

The target in another assay is T10, ETS2 (Homo sapiens, UniProt P15036 1-469).
T10 sequence: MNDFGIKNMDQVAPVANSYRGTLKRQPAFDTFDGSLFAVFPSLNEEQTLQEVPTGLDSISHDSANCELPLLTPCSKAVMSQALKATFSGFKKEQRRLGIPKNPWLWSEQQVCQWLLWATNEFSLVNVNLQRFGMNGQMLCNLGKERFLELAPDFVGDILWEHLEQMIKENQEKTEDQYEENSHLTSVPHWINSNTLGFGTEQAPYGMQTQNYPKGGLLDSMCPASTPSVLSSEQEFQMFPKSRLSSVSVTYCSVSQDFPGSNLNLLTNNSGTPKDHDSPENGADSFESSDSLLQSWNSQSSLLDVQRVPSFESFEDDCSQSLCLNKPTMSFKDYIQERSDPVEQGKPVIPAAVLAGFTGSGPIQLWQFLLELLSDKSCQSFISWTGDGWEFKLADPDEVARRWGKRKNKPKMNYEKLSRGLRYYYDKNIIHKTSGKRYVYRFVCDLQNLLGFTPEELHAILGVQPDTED
A digest of the protocol: as §1

Another assay deals with T11, ELF5 (Homo sapiens, UniProt Q9UKW6-2 1-255).
T11 sequence: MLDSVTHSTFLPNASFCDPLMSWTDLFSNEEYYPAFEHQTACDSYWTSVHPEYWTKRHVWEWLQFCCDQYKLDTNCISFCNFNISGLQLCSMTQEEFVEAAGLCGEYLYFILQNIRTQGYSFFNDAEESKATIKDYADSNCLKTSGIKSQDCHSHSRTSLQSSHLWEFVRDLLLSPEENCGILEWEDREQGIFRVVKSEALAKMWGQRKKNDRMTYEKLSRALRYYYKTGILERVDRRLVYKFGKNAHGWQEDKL
A digest of the protocol:
as §1

The next assay addresses T12, ETV3 (Homo sapiens, UniProt P41162-2 1-143).
T12 sequence: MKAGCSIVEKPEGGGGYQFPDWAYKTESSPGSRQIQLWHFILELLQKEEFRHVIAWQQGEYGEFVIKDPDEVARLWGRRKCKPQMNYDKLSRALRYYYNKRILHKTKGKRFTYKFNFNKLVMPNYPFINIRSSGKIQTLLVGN
The procedure, abridged: as §1

Another assay addresses ETV6 (Homo sapiens, UniProt P41212 1-452). The procedure, abridged:
as §1

ETV6, sequence (P41212 whole entry): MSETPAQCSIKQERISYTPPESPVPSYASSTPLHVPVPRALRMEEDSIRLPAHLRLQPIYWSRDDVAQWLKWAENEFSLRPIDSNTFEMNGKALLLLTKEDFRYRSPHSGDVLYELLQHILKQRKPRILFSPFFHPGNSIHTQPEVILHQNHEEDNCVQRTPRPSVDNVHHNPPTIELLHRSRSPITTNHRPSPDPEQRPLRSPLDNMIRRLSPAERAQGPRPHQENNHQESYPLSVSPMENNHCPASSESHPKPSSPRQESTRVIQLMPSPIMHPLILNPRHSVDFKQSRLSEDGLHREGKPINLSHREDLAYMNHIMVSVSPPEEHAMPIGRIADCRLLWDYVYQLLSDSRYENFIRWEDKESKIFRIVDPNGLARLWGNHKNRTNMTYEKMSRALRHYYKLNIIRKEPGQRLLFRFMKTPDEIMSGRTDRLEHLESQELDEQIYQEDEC
ELF1, sequence (P32519 whole entry): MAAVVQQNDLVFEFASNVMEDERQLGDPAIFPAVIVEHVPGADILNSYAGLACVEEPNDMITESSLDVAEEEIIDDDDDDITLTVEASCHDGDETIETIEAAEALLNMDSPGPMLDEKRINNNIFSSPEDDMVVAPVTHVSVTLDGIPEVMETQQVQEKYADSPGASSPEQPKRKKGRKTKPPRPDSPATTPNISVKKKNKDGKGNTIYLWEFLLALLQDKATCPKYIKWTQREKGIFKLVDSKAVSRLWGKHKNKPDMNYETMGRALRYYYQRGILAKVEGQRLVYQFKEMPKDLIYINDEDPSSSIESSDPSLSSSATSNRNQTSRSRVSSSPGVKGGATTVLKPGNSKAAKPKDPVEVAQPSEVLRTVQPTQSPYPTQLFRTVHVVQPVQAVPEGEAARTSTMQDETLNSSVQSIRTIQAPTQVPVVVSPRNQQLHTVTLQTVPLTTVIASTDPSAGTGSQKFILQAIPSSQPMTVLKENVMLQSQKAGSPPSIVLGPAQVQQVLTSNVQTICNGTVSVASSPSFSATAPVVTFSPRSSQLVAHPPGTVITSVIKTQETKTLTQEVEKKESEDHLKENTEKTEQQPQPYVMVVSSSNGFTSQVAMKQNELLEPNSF
ETV1, sequence (P50549 whole entry): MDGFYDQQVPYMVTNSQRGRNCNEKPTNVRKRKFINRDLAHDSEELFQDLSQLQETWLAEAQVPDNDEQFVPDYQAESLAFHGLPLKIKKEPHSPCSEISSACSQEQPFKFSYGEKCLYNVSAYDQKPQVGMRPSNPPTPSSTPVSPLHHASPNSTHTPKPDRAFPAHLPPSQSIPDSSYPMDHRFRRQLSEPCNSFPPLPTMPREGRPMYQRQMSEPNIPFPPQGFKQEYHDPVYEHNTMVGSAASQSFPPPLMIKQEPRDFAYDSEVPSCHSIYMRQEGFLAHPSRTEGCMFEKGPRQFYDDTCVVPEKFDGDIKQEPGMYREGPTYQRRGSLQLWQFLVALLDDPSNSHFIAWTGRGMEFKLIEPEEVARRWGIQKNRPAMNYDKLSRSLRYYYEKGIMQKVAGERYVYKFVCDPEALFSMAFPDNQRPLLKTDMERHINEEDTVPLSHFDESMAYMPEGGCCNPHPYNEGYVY
SPIB, sequence (Q01892 whole entry): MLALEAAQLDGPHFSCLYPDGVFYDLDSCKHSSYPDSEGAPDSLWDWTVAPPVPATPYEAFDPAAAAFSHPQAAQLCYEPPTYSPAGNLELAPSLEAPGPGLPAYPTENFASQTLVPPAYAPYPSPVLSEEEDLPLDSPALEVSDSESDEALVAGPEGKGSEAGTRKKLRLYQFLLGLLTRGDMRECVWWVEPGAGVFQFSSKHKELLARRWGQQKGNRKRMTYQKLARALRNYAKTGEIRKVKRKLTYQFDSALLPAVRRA
ELF4, sequence (Q99607 whole entry): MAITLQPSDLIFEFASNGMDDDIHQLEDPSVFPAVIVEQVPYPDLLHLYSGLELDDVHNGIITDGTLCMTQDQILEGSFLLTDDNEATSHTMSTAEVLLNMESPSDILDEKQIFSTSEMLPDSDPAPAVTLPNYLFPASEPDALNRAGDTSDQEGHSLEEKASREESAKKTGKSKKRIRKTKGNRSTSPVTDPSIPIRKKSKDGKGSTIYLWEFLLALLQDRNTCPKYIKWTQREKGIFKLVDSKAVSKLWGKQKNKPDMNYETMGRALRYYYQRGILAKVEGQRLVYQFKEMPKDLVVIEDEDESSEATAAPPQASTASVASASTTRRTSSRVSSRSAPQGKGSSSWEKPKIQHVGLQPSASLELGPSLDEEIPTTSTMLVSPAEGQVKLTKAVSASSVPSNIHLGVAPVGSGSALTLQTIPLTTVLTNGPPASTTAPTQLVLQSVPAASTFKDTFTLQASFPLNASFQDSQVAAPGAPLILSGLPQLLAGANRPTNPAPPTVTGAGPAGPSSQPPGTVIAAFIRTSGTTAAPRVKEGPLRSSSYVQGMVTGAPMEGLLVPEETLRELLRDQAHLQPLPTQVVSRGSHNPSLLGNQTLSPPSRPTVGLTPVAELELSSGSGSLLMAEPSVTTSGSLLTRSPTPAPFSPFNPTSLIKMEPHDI
ETV5, sequence (P41161 whole entry): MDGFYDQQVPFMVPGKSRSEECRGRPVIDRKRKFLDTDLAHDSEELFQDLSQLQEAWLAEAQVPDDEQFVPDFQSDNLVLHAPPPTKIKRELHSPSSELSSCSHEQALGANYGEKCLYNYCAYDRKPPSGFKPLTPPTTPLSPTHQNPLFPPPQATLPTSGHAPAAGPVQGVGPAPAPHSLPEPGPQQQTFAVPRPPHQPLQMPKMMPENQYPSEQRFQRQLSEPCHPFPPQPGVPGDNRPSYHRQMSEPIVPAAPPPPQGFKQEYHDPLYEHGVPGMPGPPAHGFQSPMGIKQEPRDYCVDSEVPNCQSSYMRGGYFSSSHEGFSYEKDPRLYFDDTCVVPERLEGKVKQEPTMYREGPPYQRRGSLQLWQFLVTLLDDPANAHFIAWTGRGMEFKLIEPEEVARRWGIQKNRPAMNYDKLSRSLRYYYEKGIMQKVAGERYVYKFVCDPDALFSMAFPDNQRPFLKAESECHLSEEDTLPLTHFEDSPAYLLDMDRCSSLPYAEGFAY

On to GTCCCA, for which the binding signal with FLI1 was 1.03 fold enrichment (6-mer frequency, TF over GST control); with ELK1, 1.14 fold enrichment (6-mer frequency, TF over GST control); with GABPA it was 1.11 fold enrichment (6-mer frequency, TF over GST control); with ERG it was 1.17 fold enrichment (6-mer frequency, TF over GST control); in the assay with ELF1, 1.14 fold enrichment (6-mer frequency, TF over GST control); with EHF, 1.1 fold enrichment (6-mer frequency, TF over GST control). Moreover, the binding signal with SPI1 is 1.13 fold enrichment (6-mer frequency, TF over GST control); with SPIB, 1.06 fold enrichment (6-mer frequency, TF over GST control); in the assay with FEV it was 1.12 fold enrichment (6-mer frequency, TF over GST control); in the assay with ETV5, 1.05 fold enrichment (6-mer frequency, TF over GST control); with SPIC it was 1.12 fold enrichment (6-mer frequency, TF over GST control); in the assay with ELF4 it was 1.13 fold enrichment (6-mer frequency, TF over GST control). Also, the binding signal in the assay with ETV1 was 1.14 fold enrichment (6-mer frequency, TF over GST control); with ERF, 1.12 fold enrichment (6-mer frequency, TF over GST control); in the assay with ETV3L, 1.13 fold enrichment (6-mer frequency, TF over GST control); in the assay with ETS2, 1.05 fold enrichment (6-mer frequency, TF over GST control); with ELF5, 1.12 fold enrichment (6-mer frequency, TF over GST control); with ETV3, 1.07 fold enrichment (6-mer frequency, TF over GST control). Besides, the binding signal in the assay with ETV6 was 1.03 fold enrichment (6-mer frequency, TF over GST control).
